Source: the supplement of paper PMC11624193, “Coupling cellular drug-target engagement to downstream pharmacology with CeTEAM” (Nature Communications, 2024)
Structures can show the parent of a compound that is named as a salt. ± gives the standard deviation of the averaged measurements.

What follows are molecules tested against PARP1 L713F-nLuc biosensor (HCT116) (UniProt P09874) (assay: PARP1 L713F-nLuc/akaLuc ratio relative to DMSO control (biosensor stabilization) (fold change); higher = more PARP1 biosensor stabilization (target engagement / stabilizer), active = hit call of the paper). Settings: stock concentration (mM; final µM = stock mM x 1): 10; 24 h;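 active = log2 fold change beyond 2 SD from the library mean after excluding viability outliers; inactive = within 2 SD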.
Sequence of PARP1 L713F-nLuc biosensor (HCT116) (P09874 whole entry L713F, looked up): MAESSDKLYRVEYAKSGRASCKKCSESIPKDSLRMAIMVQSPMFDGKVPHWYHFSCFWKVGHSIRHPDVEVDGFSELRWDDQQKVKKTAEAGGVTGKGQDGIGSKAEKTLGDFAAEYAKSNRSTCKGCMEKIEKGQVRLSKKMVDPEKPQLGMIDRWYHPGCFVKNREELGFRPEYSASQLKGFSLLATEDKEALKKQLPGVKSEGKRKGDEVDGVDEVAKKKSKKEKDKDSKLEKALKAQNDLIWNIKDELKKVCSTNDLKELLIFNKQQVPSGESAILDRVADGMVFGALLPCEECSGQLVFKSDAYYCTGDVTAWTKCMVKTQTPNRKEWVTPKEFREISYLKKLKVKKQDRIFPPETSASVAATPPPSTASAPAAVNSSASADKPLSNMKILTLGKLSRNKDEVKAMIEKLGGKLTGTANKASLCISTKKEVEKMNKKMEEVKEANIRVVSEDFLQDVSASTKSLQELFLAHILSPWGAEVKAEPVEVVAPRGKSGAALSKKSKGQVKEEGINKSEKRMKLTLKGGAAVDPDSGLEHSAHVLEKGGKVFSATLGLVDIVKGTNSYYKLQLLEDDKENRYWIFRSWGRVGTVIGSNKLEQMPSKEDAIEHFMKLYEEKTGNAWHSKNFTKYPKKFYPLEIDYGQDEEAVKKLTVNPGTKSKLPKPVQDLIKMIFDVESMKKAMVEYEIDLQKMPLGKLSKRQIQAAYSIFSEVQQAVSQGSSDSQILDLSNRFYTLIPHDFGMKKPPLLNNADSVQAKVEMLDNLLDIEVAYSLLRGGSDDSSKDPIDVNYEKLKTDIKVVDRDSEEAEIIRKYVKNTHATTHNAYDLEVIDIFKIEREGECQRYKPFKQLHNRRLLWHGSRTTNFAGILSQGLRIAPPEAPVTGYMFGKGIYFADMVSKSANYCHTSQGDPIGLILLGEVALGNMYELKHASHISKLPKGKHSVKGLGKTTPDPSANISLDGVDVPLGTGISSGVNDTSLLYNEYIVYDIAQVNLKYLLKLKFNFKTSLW

SMILES	PARP1 L713F-nLuc/akaLuc ratio
FC(F)c1nc2ccccc2n1-c1nc(N2CCOCC2)nc(N2CCOCC2)n1	0.962 (inactive)
CN(C)CCCN(CC[C@H](N)C(=O)O)C[C@H]1O[C@@H](n2cnc3c(N)ncnc32)[C@H](O)[C@@H]1O [GSK2807 (Trifluoroacetate)]	0.926 (inactive)
COc1cccc2c1c(O)c(C(=O)N(C)c1ccc(C(F)(F)F)cc1)c(=O)n2C [Tasquinimod]	1.12 (inactive)
N[C@H]1C[C@@H]1c1ccc(-c2cccc(O)c2)cc1	0.692 (inactive)
CN1CCCN(C(=O)c2cccc(-c3ccc(/C=C4/C(=O)Nc5ccc(Cl)cc54)o3)c2)CC1 [CX-6258 (hydrochloride)]	0.53 (inactive)
CC1=C(C)C(=O)C(C(C)(C)CC(=O)N(CCCCSC[C@H]2O[C@@H](n3cnc4c(N)ncnc43)[C@H](O)[C@@H]2O)Cc2cccc(-c3ccc(Cl)cc3)c2)=C(C)C1=O	0.784 (inactive)
O=C(O)CCNc1cc(N2CCc3ccccc3CC2)nc(-c2cccnc2)n1	1.22 (inactive)
O=C(O)Cn1nnc(-c2ccc(CN(CCCCOc3ccc(CN4CCCC4)cc3)CCc3ccccc3)cc2)n1	1.04 (inactive)
CCS(=O)(=O)N1CCN(c2ccc(Nc3ncc(C(N)=O)c(NC4CC4)n3)cc2)CC1 [Cerdulatinib]	1.82 (inactive)
O=c1c2c([nH]n1-c1nc3ccccc3s1)CCCC2	0.788 (inactive)
COC(=O)c1ccc2c(c1)NC(=O)/C2=C(\Nc1ccc(N(C)C(=O)CN2CCN(C)CC2)cc1)c1ccccc1 [Nintedanib (BIBF 1120)]	0.6 (inactive)
COc1ccc(-c2c(-c3ccc(C#N)c(F)c3)nc(N3CCC(N)CC3)n(C)c2=O)cc1F [Pulrodemstat (benzenesulfonate)]	1.26 (inactive)
COc1cc2nc(N3CCCC3)nc(NCCCCCN3CCCC3)c2cc1OC	0.881 (inactive)
CNC(=O)c1ccc2cc([C@@]3(O)CCn4cncc43)ccc2c1 [TAK-700 (Orteronel)]	0.776 (inactive)
CN(C)C[C@@H]1CCn2cc(c3ccccc32)C2=C(C(=O)NC2=O)c2cn(c3ccccc23)CCO1 [Ruboxistaurin (hydrochloride)]	0.778 (inactive)
Cc1c(C(=O)Nc2ccc(N3C[C@@H](C)O[C@@H](C)C3)nc2)cccc1-c1ccc(OC(F)(F)F)cc1 [Sonidegib (Erismodegib, NVP-LDE225)]	0.652 (inactive)
CC(C)=CCC/C(C)=C/Cc1c(O)c(CC=C(C)C)c2c(c1O)C(=O)C1=C[C@@H]3C[C@H]4C(C)(C)O[C@@](C/C=C(/C)C(=O)O)(C3=O)[C@@]14O2 [Gambogenic acid]	1.04 (inactive)
Nc1nc(Cl)nc2c1ncn2[C@H]1C[C@H](O)[C@@H](CO)O1 [Cladribine]	0.383 (inactive)
CNC(=O)c1ccc(C)c(-n2c(C)cc(OCc3ccc(F)cc3F)c(Br)c2=O)c1	0.728 (inactive)
Cc1cccc(CC(=O)N2CCc3c2ccc(-c2cn(C)c4ncnc(N)c24)c3F)n1	1.05 (inactive)

SMILES	PARP1 L713F-nLuc/akaLuc ratio
N[C@@H]1CCCN(c2c(/C=C3\SC(=O)NC3=O)cccc2-c2ccccc2)C1	0.726 (inactive)
C=CC(=O)N1CCC[C@@H](n2nc(-c3ccc(Oc4ccccc4)cc3)c3c(N)ncnc32)C1	0.773 (inactive)
O=C1c2cccc(O)c2C(=O)c2c(O)cccc21 [Danthron]	1.32 (inactive)
N#Cc1cc(F)cc(Oc2ccc3c(c2C(F)F)[C@@H](O)C(F)(F)S3(=O)=O)c1	1.92 (inactive)
Cc1cc2c(F)c(Oc3ncnn4cc(OC[C@@H](C)O)c(C)c34)ccc2[nH]1	0.898 (inactive)
Cc1cc(-c2nc(-c3ccc(OC(F)(F)F)cc3)no2)nn1Cc1ccnc(N2CCN(C3CC3)CC2)c1	0.46 ± 0.17
Cc1cn(-c2cc(NC(=O)c3ccc(C)c(Nc4nccc(-c5cnccn5)n4)c3)cc(C(F)(F)F)c2)cn1 [Radotinib]	0.904 (inactive)
O=C(NOCCO)c1ccc2cncn2c1Nc1ccc(I)cc1F	0.421 (inactive)
CCOC(=O)c1cnc(NC2(c3ccccc3)CC2)nc1	0.982 (inactive)
CC(=O)Nc1ccc(C(=O)Nc2ccc(F)cc2N)cc1	0.984 (inactive)
Cn1cc(CCn2cnc(-c3cnn(C)c3)c2-c2ccc(C#N)cc2)cn1	0.997 (inactive)
Cc1cc(Nc2cc(CN3CCOCC3)c3nc(C)c(Cc4ccc(Cl)cc4F)n3n2)n[nH]1	1.18 (inactive)
O=C(c1ccc(/C=C/c2n[nH]c3ccccc23)cc1)N1CCNCC1	1.3 (inactive)
CCN(c1cc(-c2ccc(CN3CCOCC3)cc2)cc(C(=O)NCc2c(C)cc(C)[nH]c2=O)c1C)C1CCOCC1 [Tazemetostat]	0.962 (inactive)
O=C(c1cc(Cn2c(=O)[nH]c(=O)c3c(F)cccc32)ccc1F)N1CCN(c2ncccn2)CC1 [Senaparib]	3.98 (active)
CN(C)C(=N)N=C(N)N [Metformin D6 (hydrochloride)]	1.08 (inactive)
CO[C@@H](C(=O)N1Cc2[nH]nc(NC(=O)c3ccc(N4CCN(C)CC4)cc3)c2C1)c1ccccc1	0.781 (inactive)
CCc1cccc(CC)c1NC(=O)N1Cc2[nH]nc(NC(=O)c3ccc(N4CCN(C)CC4)cc3)c2C1	0.92 (inactive)
N#Cc1ccc(C(=O)N(Cc2cccs2)C2CC2)cc1	1.18 (inactive)
